Most compounds without a hit are left out; they make up all but 2.1% or so of the library.
uPA surface inh = inhibitors of cell surface uPA generation | Potency, µM (doses to about 38.3 µM), for the others: at the top dose activity change, negative = inhibition, most hits filed as inhibitors | hit rate 0.31% among 330,000 | cell surface uPA generation assay, qHTS; active = well fitted inhibition curve with a large enough effect; inconclusive = small, poorly fitted or top-dose-only effect; inactive = no such curve, though single readings can be large or run the other way; tested in mouse RAW 264.7 cells; also: potency is read from the fitted curve at half-maximal effect; % is scaled to controls: 0 for no effect and ±100 for the full control effect; nearly all actives have a fitted effect of over 55% in size
Giardia kill = kills Giardia lamblia. Giardia lamblia trophozoite viability. activity change, % at 7.66 µM, hits read low. hit rate 0.15% among 340,000. AID 540267; in the data active = activity change below about -80%; inconclusive = between about -30% and that limit;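 also: parasites exposed to compound for two days anaerobically before the ATP read; % is scaled to controls: 0 for no effect and ±100 for the full control effect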
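Luminescent ATP signal served as the viability read-out, measured 15-30 min after adding ATP detection reagent to trophozoites that had been incubated with compounds for 48 hrs at 37 deg C anaerobically at 100 cells/well.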
p53 reactivation = mutant p53 re-activation in reporter cells | AID 504706 | hit rate 0.063% among 320,000 | H1299 p53-A138V BP100-luciferase reporter, luminescence, 24 h | Potency, µM (top dose mostly 92.2 µM), for the others: top-dose activity change, positive = activation, most hits filed as activators; also: potency is read from the fitted curve at half-maximal effect; % of control where 0% means no effect; nearly all actives have a fitted effect of over 45% in size
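p53-null H1299 cells stably carrying temperature-sensitive p53-A138V and a BP100-luciferase reporter were pinned with compounds (4-point, 1:5 series) and held 24 hrs at 37 deg C. Luminescence was read 10 min after detection reagent.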
Mito fusion act = mitochondrial division inhibition or fusion activation | AID 485298 | Potency, µM (highest dose often 46.1 µM), without a hit: top-dose growth rescue (activation), usual class: activators | hit rate 0.23% among 320,000 | S. cerevisiae fusion-defective mutant growth rescue, CellTiterGlo 48 h; also: potency is read from the fitted curve at half-maximal effect; % of control where 0% means no effect; nearly all actives have a fitted effect of over 45% in size
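Yeast fusion mutant, YPEG (non-fermentable carbon), compound, 48 h at 37C non-permissive; CellTiterGlo added, 10 min RT, luminescence read. Rescued growth = division inhibition.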
B2AR arrestin = recruits beta-arrestin to the human beta2-adrenergic receptor. hit rate 0.02% among 330,000. Potency, µM (series often up to 46.1 µM), without a hit: at the highest dose activation, hits mostly activators. beta-arrestin recruitment to beta2AR, cell-based reporter;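 also: potency is read from the fitted curve at half-maximal effect; 0% = DMSO controls and full agonism = EC100 isoproterenol or metaproterenol; nearly all actives have a fitted effect of over 65% in size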
Target sequence (P07550 whole entry, looked up): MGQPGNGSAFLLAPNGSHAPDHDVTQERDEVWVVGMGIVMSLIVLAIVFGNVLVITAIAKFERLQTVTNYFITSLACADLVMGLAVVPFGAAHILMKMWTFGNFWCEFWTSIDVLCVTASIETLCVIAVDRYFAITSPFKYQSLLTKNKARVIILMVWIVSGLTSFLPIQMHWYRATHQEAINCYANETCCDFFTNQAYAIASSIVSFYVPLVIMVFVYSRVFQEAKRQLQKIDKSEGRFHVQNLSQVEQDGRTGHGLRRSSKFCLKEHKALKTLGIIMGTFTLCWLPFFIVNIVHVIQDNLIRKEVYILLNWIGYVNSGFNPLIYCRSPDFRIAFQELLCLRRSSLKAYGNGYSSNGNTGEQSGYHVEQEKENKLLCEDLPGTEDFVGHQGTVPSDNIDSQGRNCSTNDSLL
ClpP mod = qHTS Assay for Activators of ClpP. purified B. subtilis ClpP, FRET peptide cleavage, 20 min. hit rate 1.9% among 340,000. ATP-dependent Clp protease proteolytic subunit (Bacillus subtilis (strain 168)), P80244. Potency, µM (doses to about 57.5 µM), inactives show top-dose activity change, negative = active; active = well fitted falling curve with a large enough effect; inconclusive = small, poorly fitted or top-dose-only effect; inactive = no such curve, though single readings can be large or run the other way; also: potency is read from the fitted curve at half-maximal effect; the source files actives as falling curves though it sought activators and does not explain the sign; nearly all actives have a fitted effect of over 65% in size
Target sequence (P80244 whole entry, looked up): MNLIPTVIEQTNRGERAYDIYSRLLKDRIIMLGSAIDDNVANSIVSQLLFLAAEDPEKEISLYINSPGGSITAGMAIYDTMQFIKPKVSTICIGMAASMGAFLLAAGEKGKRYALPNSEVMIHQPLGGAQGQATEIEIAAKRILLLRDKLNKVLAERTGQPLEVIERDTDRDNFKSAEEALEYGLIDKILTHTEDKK
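ClpP 10 microg/mL final, pH 8 Tris/KCl buffer with BSA, glycerol, Tween-20; compound pinned in; FRET-FV substrate; RT 20 min; Ex320/Em430; ΔFRET vs ADEP 5.8 microM, DMSO, no enzyme.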
Active calls of the source: *; ? = inconclusive; nt = not tested or not shown; ! = not confirmed by another sample. Unless noted, calls follow the shape of the dose curve; as a rule, active = well fitted curve in the direction sought with a large enough effect; inconclusive = small, poorly fitted or top-dose-only effect, or another doubt; inactive = no such curve, though single readings can be large; an effect the other way counts as inactive or inconclusive.

SMILES	uPA surface inh	Giardia kill	p53 reactivation	Mito fusion act	B2AR arrestin	ClpP mod
COc1ccc(CCNc2oc(Cc3ccccc3)nc2C#N)cc1OC	-2.4%	21.1	-9.8%	10.3%	-0.1%	-1.3%
O=C(Cc1cccs1)NCCS(=O)(=O)N1CCN(c2ccccc2)CC1	nt	nt	nt	nt	nt	1.1%
COC(=O)[C@@]12C[C@@H](CC(=O)NCCC(C)C)C(=O)N(Cc3cccc4ccccc34)C1=CCC(C)(C)C2	nt	nt	nt	nt	nt	1.5%
Brc1ccc(-c2cnc(-c3cccs3)o2)cc1	-0.3%	13.8	?	-5.0%	0.3%	31.6µM*
Cc1cc(-n2c(C)cc(C(=O)CSc3nc(N)cc(=O)[nH]3)c2C)no1	-12.6%	-0.2	-1.0%	0.6%	0.0%	-2.1%
CC1CCCN(CCCNC(=O)c2coc3nc4ccccc4nc23)C1 (centres undefined)	1.3%	?	-0.7%	0.5%	0.0%	12.6µM*
Cc1ccc2[nH]c(=O)c(CN(CCc3ccccc3)C(=O)N3CCOCC3)cc2c1	2.5%	-8.4	1.2%	-8.8%	-0.3%	14.1µM*
Cc1cc2nn(-c3ccc(F)cc3)nc2cc1NC(=O)c1cccc([N+](=O)[O-])c1C	nt	nt	nt	nt	nt	-2.9%
CSCCC(C(=O)NCc1ccccc1)n1c(C2CCN(C(C)=O)CC2)nc2ccccc21 (centres undefined)	nt	nt	nt	nt	nt	0.1%
O=c1cc(-c2ccccc2)nc2nc(-c3ccccc3)[nH]n12	-6.0%	-2.2	31.6µM*	0.0%	-0.2%	-14.1%
Clc1ccccc1CSc1nc(NCCc2ccccc2)c2ccccc2n1	nt	nt	nt	nt	nt	-2.6%
COc1ccccc1NC(=O)Cn1c(=O)n(-c2ccc(C)cc2)c(=O)c2c1cnn2C	nt	nt	nt	nt	nt	-0.9%
O=c1cc(-c2ccc(O)cc2)oc2ccc3ccccc3c12	0.891µM*	?	-3.2%	12.4%	-1.3%	-16.0%
Cc1ncc(CN2CCCC(C(=O)Nc3ccc(-c4cscn4)cc3)C2)cn1 (centres undefined)	-2.0%	0.1	-9.4%	1.2%	-0.3%	-2.6%
Cc1ccc(CCNC(=O)c2cc3n(n2)CCCN(Cc2ccc(C)cc2)C3=O)cc1	nt	nt	nt	nt	nt	-3.0%
CC(C)c1cn(CC[C@@H]2CC[C@@H](NC(=O)C3CCCCC3)[C@@H](CO)O2)nn1	nt	nt	nt	nt	nt	0.9%
C(=N\N(c1ccccc1)c1ccccc1)/c1ccc2c(c1)OCO2	12.0%	-2.9	0.0%	4.1%	-0.4%	-13.4%
COCCNC(=O)c1ccc(-c2nc(CS(=O)(=O)c3ccccc3)c(C)o2)cc1	nt	nt	nt	nt	nt	3.8%
CCOC(=O)c1ccc(NC(=S)NNC(C)(C)C)cc1	-1.8%	31.4	20.1%	2.2%	22.4µM*	1.8%
C=C(C)COc1ccc(-c2nc(N)nc(C)c2-c2ccc(OC)cc2)c(O)c1	7.9%	-9.3	5.0%	-0.1%	-0.4%	25.1µM*
CC(C)(C)c1ccc(C(=O)Cn2nc(C(=O)O)c3ccccc3c2=O)cc1	11.1%	-7.7	-0.9%	-4.6%	-0.1%	-3.2%
CCOCCCNC(=S)N1CCC(C(=O)c2ccc(C)cc2)CC1	1.7%	-0.2	nt	-10.2%	0.0%	31.6µM*
O=C(Cn1nc(Cc2cccnc2)c2ccccc2c1=O)Nc1ccc(F)c(Cl)c1	nt	nt	nt	nt	nt	-1.4%
CSCCC(NS(=O)(=O)c1ccc2c(c1)oc(=O)n2C)C(=O)NCc1ccc(Cl)cc1 (centres undefined)	nt	nt	nt	nt	nt	1.1%
O=C(CSc1nccn1Cc1ccc(F)cc1)Nc1ccc2c(c1)OCCO2	nt	nt	nt	nt	nt	-2.0%
SMILES	uPA surface inh	Giardia kill	p53 reactivation	Mito fusion act	B2AR arrestin	ClpP mod
C(=Nc1ccc(/C=C/c2ccnc3ccccc23)cc1)c1ccco1	nt	nt	nt	nt	nt	-0.5%
CCC(C)NC(=O)CSc1nnc(-c2cc(-c3cccs3)nc3ccccc23)o1 (centres undefined)	-5.2%	4.7	-9.0%	3.8%	-0.8%	25.1µM*
O=C(Nc1cccc(Cl)c1)N1CCN2C(=O)c3ccccc3C12c1ccccc1 (centres undefined)	6.0%	-4.6	-1.0%	2.9%	-0.2%	15.8µM*
CCOc1ccccc1CNC(=O)c1cnc2sc(N3CCC(C)CC3)nn2c1=O	nt	nt	nt	nt	nt	-22.6%
Cc1cccc(C(=O)Nc2nnc(S(=O)(=O)N(C)c3ccccc3C)s2)c1	nt	nt	nt	nt	nt	-9.4%
COc1ccc(C(=O)C[n+]2cc(Br)cc(Br)c2)cc1	nt	nt	nt	nt	nt	-0.6%
NS(=O)(=O)c1ccc(CCNC(=O)C2CCCN2C(=O)OCc2ccccc2)cc1 (centres undefined)	-8.7%	?	6.4%	-4.2%	-0.1%	31.6µM*
Cc1cccc(Oc2ncnc3oc(-c4ccccc4)cc23)c1C	1.5%	-4.5	-4.4%	-0.2%	-0.3%	28.2µM*
COc1ccc(-c2nn(-c3ccccc3)cc2C(=O)Nc2ccc(C(=O)O)cc2)cc1OC	-7.8%	15.1	18.6%	14.2%	0.1%	nt
O=C(Oc1ccc2c(=O)c(Oc3ccc4ccccc4c3)coc2c1)c1cccnc1	-0.3%	-6.6	-9.9%	15.8µM*	-1.3%	7.1%
COc1ccc(-c2csc(-n3ncc(C(=O)O)c3C(F)(F)F)n2)cc1	4.3%	-27.6	7.7%	27.5%	-0.5%	-10.2%
Cc1ccc2oc(=O)c(S(=O)(=O)c3ccc(F)cc3)cc2c1	nt	nt	nt	nt	nt	3.9%
CCN(CC)CCOc1cc2c(nn1)Oc1ccccc1N2C	-4.9%	8.5	5.6%	3.6%	0.1%	12.6µM*
CCc1ccc(C2CC(=O)c3c([nH]c(C(=O)OCCOc4ccccc4)c3C)C2)cc1 (centres undefined)	nt	nt	nt	nt	nt	-3.6%
Cc1ccc2c(c1)c(N=O)c(O)n2Cc1ccc(Cl)cc1	1.7%	17.7	-3.5%	10µM*	0.8%	nt
NC(=S)N=Nc1c(O)n(Cc2ccc(Br)cc2)c2ccccc12	-17.5%	3.9	-1.3%	6.5%	3.8%	-18.0%
COc1ccc(-c2oc(=O)c3cc(OC)c(OC)cc3c2-c2cc(F)cc(OC)c2)cc1	-8.9%	-1.2	2.3%	10.8%	0.0%	20µM*
Cc1c(Cl)c([N+](=O)[O-])nn1CCCC(=O)N1CCN(c2ccccc2)CC1	-1.3%	1.2	-0.1%	5.9%	-0.3%	1.2%
O=c1[nH]c2cc3c(cc2cc1CN(Cc1ccccc1)Cc1nnnn1Cc1ccco1)OCCO3	8.2%	-19.2	1.3%	1.1%	-0.4%	-15.6%
Cc1c(Br)c([N+](=O)[O-])nn1CCCC(=O)N1CCN(c2ccccc2)CC1	-1.5%	-16.4	-6.5%	16.9%	-0.8%	14.1µM*
COc1ccc(-c2nc(C#N)c(NCc3ccc(C)cc3)o2)cc1OC	-5.0%	-8.4	nt	-0.4%	nt	31.6µM*
Cc1cc(=O)oc2cc(OCc3nnc(-c4ccccc4Br)o3)ccc12	-1.8%	-11.8	-1.3%	-3.2%	-3.5%	28.2µM*
Cc1ccc2c(C)c(C(=O)N(Cc3ccc(N(C)C)cc3)Cc3ccco3)oc2c1C	nt	nt	nt	nt	nt	-18.2%
Cn1c2ccccc2c2ncn(Cc3ccco3)c(=O)c21	-0.3%	-6.4	-6.1%	1.1%	0.6%	31.6µM*
Cn1c2ccccc2c2ncn(Cc3ccc(F)cc3)c(=O)c21	2.8%	-10.6	-2.5%	-7.8%	-0.5%	nt
CCc1ccc(CNC(=O)c2cnc3sc(N(CC)CC)nn3c2=O)cc1	nt	nt	nt	nt	nt	12.6µM*
